{
  "source": "PubChem BioAssay (NCATS)",
  "note": "Inconclusive results are not listed. A number with no mark means an inactive call. The source made the active and inactive calls. Calls come from the whole dose curve; as a rule, active = well fitted activation curve with a large enough effect in the signal ratio (not every such curve was filed as active); inconclusive = small, poorly fitted or top-dose-only effect, or a change in a side signal; inactive = flat fitted curve, though single readings scatter; the % refers to the signal ratio. Potency is the fitted concentration of half-maximal effect.",
  "data": [
    {"experiment": "qHTS assay for small molecule activators of the p53 signaling pathway (AID 651743); for activation: series mostly up to about 92 µM; % of control where 0% means no effect", "details": "HCT-116 p53RE-bla, beta-lactamase FRET ratio, 16 h; activation: stronger effect = higher value", "source_text": "National Center for Advancing Translational Sciences [NCATS] NIH Chemical Genomics Center [NCGC] U.S. Environmental Protection Agency [EPA] National Institutes of Environmental Health Sciences [NIEHS] National Toxicology Program [NTP] Assay Overview: p53, a tumor suppressor protein, is activated following cellular insult, including DNA damage and other cellular stresses. The activation of p53 regulates cell fate by inducing DNA repair, cell cycle arrest, apoptosis, or cellular senescence. The activation of p53, therefore, is a good indicator of DNA damage and other cellular stresses. The CellSensor p53RE-bla HCT-116 cell line (Invitrogen) contains a stably integrated beta-lactamase reporter gene under control of the p53 response elements. The activation of the report gene under culture conditions can be detected by fluorescence intensity. This cell line can be used to screen chemicals in a 1536-well plate format and to identify agonists that activate p53 signaling pathway.\nAssay Protocol Summary: The p53RE-bla cells were dispensed at 4,000 cells/5 ul/well in 1536-well black wall/clear bottom plates using a Multidrop dispenser. After the assay plates were incubated at a 37 C/5% CO2 incubator for 5 hours, 23 nL of compounds dissolved in DMSO, positive controls or DMSO only was transferred to the assay plate by a pin tool. The plates were incubated at 37 C for 16 hours. After 1 uL of LiveBLAzer B/G FRET substrate was added using a Flying Reagent Dispenser, the plates were incubated at room temperature for 2 hours, and fluorescence intensity was measured by an Envision plate reader.", "units": {"activation": "%"}, "values": [
      {"compound": "CC1(C)[C@H](C(=O)O[C@H](C#N)c2cccc(Oc3ccccc3)c2)[C@@H]1C=C(Br)Br", "activation": 3.18},
      {"compound": "CC1(C)CC/C(=C\\c2ccc(Cl)cc2)C1(O)Cn1cncn1", "note": "(stereo not given)", "activation": -1.43},
      {"compound": "CC1=C(C(=O)Nc2ccccc2)SCCO1", "activation": 1.21},
      {"compound": "COC[C@H](C)N(C(=O)CCl)c1c(C)csc1C", "activation": -5.41},
      {"compound": "CCC(C)(c1ccc(O)cc1)c1ccc(O)cc1", "activation": -1.26},
      {"compound": "CCCCN(CC)c1c([N+](=O)[O-])cc(C(F)(F)F)cc1[N+](=O)[O-]", "activation": -2.46},
      {"compound": "CCN(CC)C(=O)SCc1ccc(Cl)cc1", "activation": 1.13},
      {"compound": "CCOP(OCC)OCC", "activation": 0.684},
      {"compound": "CCOP(=S)(NC(C)C)Oc1ccccc1C(=O)OC(C)C", "note": "(stereo not given)", "activation": 2.9},
      {"compound": "CNC(=O)Oc1cc(C)cc(C(C)C)c1", "activation": 6.05},
      {"compound": "CCOP(=S)(OCC)SCCl", "activation": 0.473},
      {"compound": "Cc1cc(C)nc(NC(=O)NS(=O)(=O)c2ccccc2C(=O)OC2COC2)n1", "activation": 1.69},
      {"compound": "CC1(C)C(C(=O)OC(C#N)c2cccc(Oc3ccccc3)c2)C1(C)C", "note": "(stereo not given)", "activation": -5.39},
      {"compound": "CCOP(=O)(NC(C)C)Oc1ccc(S(C)=O)c(C)c1", "note": "(stereo not given)", "activation": -0.147},
      {"compound": "CNc1cnn(-c2cccc(C(F)(F)F)c2)c(=O)c1Cl", "activation": 1.24},
      {"compound": "O=S(=O)(c1ccc(Cl)cc1)c1cc(Cl)c(Cl)cc1Cl", "activation": 8.22},
      {"compound": "CNC(=O)Oc1cc(C)c(SC)c(C)c1", "activation": -3.45},
      {"compound": "C/C=C(\\C)C(=O)O[C@H]1C[C@@H](OC(C)=O)[C@@]2(C(=O)OC)CO[C@H]3[C@@H](O)[C@@](C)([C@]45O[C@@]4(C)[C@H]4C[C@@H]5O[C@@H]5OC=C[C@@]54O)[C@H]4[C@]1(CO[C@]4(O)C(=O)OC)[C@@H]32", "activation": 6.01},
      {"compound": "CN(C)P(=O)(N(C)C)N(C)C", "activation": -2.55},
      {"compound": "CC(C)(c1ccccc1)c1cc(-n2nc3ccccc3n2)c(O)c(C(C)(C)c2ccccc2)c1", "activation": -0.652},
      {"compound": "COC(=O)c1ccccc1S(=O)(=O)NC(=O)Nc1nc(C)nc(OC)n1", "activation": 6.08},
      {"compound": "COP(=O)(OC)Oc1nc(Cl)c(Cl)cc1Cl", "activation": 6.76},
      {"compound": "O=C(Nc1ccccc1)Nc1ccnc(Cl)c1", "activation": 4.1},
      {"compound": "CC(C)(C)C(O)/C(=C\\c1ccc(Cl)cc1Cl)n1cncn1", "note": "(stereo not given)", "activation": 9.12},
      {"compound": "CCCOCC(=Nc1ccc(Cl)cc1C(F)(F)F)n1ccnc1", "activation": -5.04},
      {"compound": "COC(=O)c1sccc1S(=O)(=O)NC(=O)Nc1nc(C)nc(OC)n1", "activation": -3.25},
      {"compound": "CCC(C)(C)c1ccc(O)c(C(C)(C)CC)c1", "activation": -0.913},
      {"compound": "Brc1ccc(Br)cc1", "activation": -8.84},
      {"compound": "CNC(=S)S", "activation": -4.42},
      {"compound": "N#Cc1cc(I)c(O)c(I)c1", "Potency": "44.7 µM (active)"},
      {"compound": "O=[N+]([O-])c1ccc(Nc2ccccc2)cc1", "activation": -0.549},
      {"compound": "O=C(NC(=O)c1c(F)cccc1F)Nc1cc(Cl)c(OC(F)(F)C(F)F)c(Cl)c1", "activation": -1.27},
      {"compound": "CCNc1nc(NCC)nc(SC)n1", "activation": -3.86},
      {"compound": "C[N+]1(C)CCCCC1", "activation": 0.854},
      {"compound": "CCOP(=O)(OCC)SCCSCC", "activation": 1.72},
      {"compound": "CCOP(=O)(OCC)SCS(=O)(=O)C(C)(C)C", "activation": 2.21},
      {"compound": "COP(=S)(OC)Oc1ccc([N+](=O)[O-])c(C)c1", "activation": -5.64},
      {"compound": "CCOC(=O)COc1cc(-c2nn(C)c(OC(F)F)c2Cl)c(F)cc1Cl", "activation": -1.21},
      {"compound": "CC(C)[C@H](C(=O)O[C@H](C#N)c1cccc(Oc2ccccc2)c1)c1ccc(Cl)cc1", "activation": -0.0449},
      {"compound": "Brc1c(Br)c(Br)c(Br)c(Br)c1Br", "activation": 2.23}
    ]}
  ]
}
